# Measurements taken from the supplement of paper PMC11172423.
# Values without a mark were called inactive.
# Test system: Madurella mycetomatis MM55
# Test: growth relative to untreated control; higher = less inhibition, active = 20 or less
# Conditions: 25 µM
# Procedure: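 Hyphal fragments of M. mycetomatis MM55 or F. senegalensis CBS197.79 in RPMI 1640/MOPS were exposed to each MMV COVID Box or Global Health Priority Box compound at 100 or 25 µM for 7 days at 37 °C. Viability was read with MTS (490 nm, M. mycetomatis) or resazurin (600 nm, F. senegalensis), background-corrected with a medium-only control and expressed as % growth relative to the untreated growth control. Inhibition of more than 80% was taken as growth inhibition.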
row,Structure (SMILES),growth
1,CC(C)(C)Cn1c(N)nc2ccc(-c3[nH]c(C(C)(C)C)nc3-c3ccc(F)cc3)nc21,82.9%
2,CC(CN1c2ccccc2Sc2ccccc21)N(C)C (stereo not given),77.8%
3,COc1ccc(Cl)cc1-c1nc(C(=O)NCCN2CCCCC2)c(C(C)C)s1,14.8% (active)
4,Cc1cccnc1-c1noc(-c2ccccc2)n1,49.2%
5,CN(C)CCOc1ccc(/C(=C(/CCCl)c2ccccc2)c2ccccc2)cc1,7.23% (active)
6,COCC[C@H](NC(=O)c1cc2ccc(C(F)(F)F)cc2[nH]1)c1ccccc1,30.3%
7,COc1cc(OC)c2c(O)nc(-c3cc(C)c(OCCO)c(C)c3)nc2c1,103%
8,CCOc1cc(C(C)(C)C)ccc1C1=N[C@@](C)(c2ccc(Cl)cc2)[C@@](C)(c2ccc(Cl)cc2)N1C(=O)N1CCN(CCCS(C)(=O)=O)CC1,86.9%
9,NS(=O)(=O)OC[C@@H]1C[C@@H](n2ccc3c(N[C@H]4CCc5ccccc54)ncnc32)C[C@@H]1O,85%
10,CN(C)C[C]1[CH][CH][CH][C]1CNc1ccnc2cc(Cl)ccc12.[CH]1[CH][CH][CH][CH]1.[Fe],33.7%
11,Cc1cc2ncc(C(=O)NCC(C)(C)NCC(=O)N3CCC[C@H]3C#N)cn2n1,82.4%
12,CCOC(=O)N1CCC(=C2c3ccc(Cl)cc3CCc3cccnc32)CC1,54.3%
13,CCc1nn2c(Nc3ccncc3)cc(C)nc2c1-c1ccccc1,96.8%
14,COC(=O)N[C@H](C(=O)N[C@@H](Cc1ccccc1)[C@@H](O)CN(Cc1ccc(-c2ccccn2)cc1)NC(=O)[C@@H](NC(=O)OC)C(C)(C)C)C(C)(C)C,88.9%
15,O=C(Nc1ncc([N+](=O)[O-])s1)c1ccccc1O,72.6%
16,Cn1nc(-c2cccc(CNC3CCc4ccc(O)cc43)c2)c2cnc(NC3CCCC3)nc21 (stereo not given),5.13% (active)
17,NC(=O)N1CCC(CC(=O)N2CCC([C@H]3c4ncc(Br)cc4CCc4cc(Cl)cc(Br)c43)CC2)CC1,3.17% (active)
18,Cn1cc(CN2CCc3c(c(C(=O)NCc4nccs4)nn3Cc3ccccc3)C2)c2ccccc21,88.4%
19,C[C@H](/N=C(\N)c1cc2c(F)cc(F)cc2[nH]1)c1ccccc1,35%
20,Cc1ccc(C(=O)Nc2ccc(CN3CCN(C)CC3)c(C(F)(F)F)c2)cc1C#Cc1cnc2cccnn12,16.4% (active)

# Same assay, conditions: 100 µM
row,Structure (SMILES),growth
1,CC(C)(C)Cn1c(N)nc2ccc(-c3[nH]c(C(C)(C)C)nc3-c3ccc(F)cc3)nc21,3.85% (active)
2,CC(CN1c2ccccc2Sc2ccccc21)N(C)C (stereo not given),3.58% (active)
3,COc1ccc(Cl)cc1-c1nc(C(=O)NCCN2CCCCC2)c(C(C)C)s1,6.6% (active)
4,Cc1cccnc1-c1noc(-c2ccccc2)n1,87.4%
5,CN(C)CCOc1ccc(/C(=C(/CCCl)c2ccccc2)c2ccccc2)cc1,6.66% (active)
6,COCC[C@H](NC(=O)c1cc2ccc(C(F)(F)F)cc2[nH]1)c1ccccc1,52.2%
7,COc1cc(OC)c2c(O)nc(-c3cc(C)c(OCCO)c(C)c3)nc2c1,72.7%
8,CCOc1cc(C(C)(C)C)ccc1C1=N[C@@](C)(c2ccc(Cl)cc2)[C@@](C)(c2ccc(Cl)cc2)N1C(=O)N1CCN(CCCS(C)(=O)=O)CC1,99.8%
9,NS(=O)(=O)OC[C@@H]1C[C@@H](n2ccc3c(N[C@H]4CCc5ccccc54)ncnc32)C[C@@H]1O,99.5%
10,CN(C)C[C]1[CH][CH][CH][C]1CNc1ccnc2cc(Cl)ccc12.[CH]1[CH][CH][CH][CH]1.[Fe],39.8%
11,Cc1cc2ncc(C(=O)NCC(C)(C)NCC(=O)N3CCC[C@H]3C#N)cn2n1,84.8%
12,CCOC(=O)N1CCC(=C2c3ccc(Cl)cc3CCc3cccnc32)CC1,6.05% (active)
13,CCc1nn2c(Nc3ccncc3)cc(C)nc2c1-c1ccccc1,75.7%
14,COC(=O)N[C@H](C(=O)N[C@@H](Cc1ccccc1)[C@@H](O)CN(Cc1ccc(-c2ccccn2)cc1)NC(=O)[C@@H](NC(=O)OC)C(C)(C)C)C(C)(C)C,105%
15,O=C(Nc1ncc([N+](=O)[O-])s1)c1ccccc1O,91.8%
16,Cn1nc(-c2cccc(CNC3CCc4ccc(O)cc43)c2)c2cnc(NC3CCCC3)nc21 (stereo not given),10.2% (active)
17,NC(=O)N1CCC(CC(=O)N2CCC([C@H]3c4ncc(Br)cc4CCc4cc(Cl)cc(Br)c43)CC2)CC1,11.2% (active)
18,Cn1cc(CN2CCc3c(c(C(=O)NCc4nccs4)nn3Cc3ccccc3)C2)c2ccccc21,32.5%
19,C[C@H](/N=C(\N)c1cc2c(F)cc(F)cc2[nH]1)c1ccccc1,5.98% (active)
20,Cc1ccc(C(=O)Nc2ccc(CN3CCN(C)CC3)c(C(F)(F)F)c2)cc1C#Cc1cnc2cccnn12,10.5% (active)
